The AC50 is the concentration at which the activity in the assay is half-maximal.

These results are taken from PubChem BioAssay (EPA / NIEHS).

The target in assay [1] is Type-1 angiotensin II receptor (Homo sapiens) (UniProt P30556). The assay can be described thus: NVS_GPCR_hAT1: NovaScreen (NVS) G Protein-Coupled Receptor Assay for human Angiotensin II receptor type 1 (AT1) (AID 2283263). Put shortly: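 Membranes from KAN-TS cells; radioligand competitive displacement, 3 h, filtration and scintillation counting. Single-point duplicate screen at 25 uM, then concentration-response up to 50 uM for hits; loss of signal fitted versus DMSO.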
Chain of Type-1 angiotensin II receptor (Homo sapiens) (P30556 whole entry, looked up): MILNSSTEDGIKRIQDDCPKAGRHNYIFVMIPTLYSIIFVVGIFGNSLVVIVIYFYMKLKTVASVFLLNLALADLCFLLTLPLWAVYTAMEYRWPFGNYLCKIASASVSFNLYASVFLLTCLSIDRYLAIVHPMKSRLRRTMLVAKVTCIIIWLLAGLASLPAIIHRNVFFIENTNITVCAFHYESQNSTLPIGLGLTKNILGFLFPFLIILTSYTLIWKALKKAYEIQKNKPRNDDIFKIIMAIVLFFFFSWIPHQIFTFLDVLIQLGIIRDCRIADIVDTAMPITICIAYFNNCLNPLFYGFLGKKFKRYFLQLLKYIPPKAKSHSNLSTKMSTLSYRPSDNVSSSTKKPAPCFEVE

Assay [2] has as its target human Endothelin Receptor Type A (ETA), EDNRA (gene 1909) (UniProt P25101). The assay can be described thus: NVS_GPCR_hETA: NovaScreen (NVS) G Protein-Coupled Receptor Assay for human Endothelin Receptor Type A (ETA) (AID 2283265). An outline of the steps:
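Cell-free radioligand displacement using SH-SY5Y-derived protein, 3 h incubation, filter-based scintillation counting. Primary screen in duplicate at 25 uM; actives then run in concentration-response up to 50 uM; loss of binding fitted versus DMSO.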

In assay [3] the target is human Endothelin Receptor Type B (ETB), EDNRB (gene 1910) (UniProt P24530). Description: NVS_GPCR_hETB: NovaScreen (NVS) G Protein-Coupled Receptor Assay for human Endothelin Receptor Type B (ETB) (AID 2283267). Put shortly:
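Human astrocytoma cell membranes; radioligand competitive binding read by filter scintillation counting 4 hours after dosing. Single-concentration duplicate screen at 25 uM, then singleton concentration-response up to 50 uM; loss of signal versus DMSO.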

Assay [4] concerns the target human Adrenergic, Beta 3 Receptor (Adrb3), ADRB3 (gene 155) (UniProt P13945). Description: NVS_GPCR_hAdrb3: NovaScreen (NVS) G Protein-Coupled Receptor Assay for human Adrenergic, Beta 3 Receptor (Adrb3) (AID 2283262). An outline of the steps: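 Membranes from SK-N-MC cells pretreated with isoproterenol and 8-bromo-cAMP were used in a radioligand competitive displacement binding assay. Binding was read by filter-based scintillation counting 1 hour after dosing. Primary screening was in duplicate at 25 uM, with concentration series in follow-up.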

Assay [5] concerns the target human Dopamine Receptor D4.4 (DRD4.4), DRD4 (gene 1815) (UniProt P21917). Description: NVS_GPCR_hDRD4.4: NovaScreen (NVS) G Protein-Coupled Receptor Assay for human Dopamine Receptor D4.4 (DRD4.4) (AID 2283264). An outline of the steps:
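Radioligand displacement on human DRD4.4 from CHO-derived membranes, 1 hour incubation, bound counts read by filtration and scintillation. Primary screen in duplicate at 25 uM; actives followed up in concentration series.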

For assay [6], the target named is human Dopamine Receptor D2 (DRD2), DRD2 (gene 1813) (UniProt P14416). The assay can be described thus: NVS_GPCR_hDRD2s: NovaScreen (NVS) G Protein-Coupled Receptor Assay for human Dopamine Receptor D2 (DRD2) (AID 2283266). Put shortly:
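Radioligand displacement used human DRD2 membranes extracted from CHO cells and was read by filter-based scintillation counting after 1.5 hours. Primary screening was in duplicate at 25 uM. Loss of signal versus DMSO was fitted, with concentration series in follow-up.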

Assay [7] has as its target human Adrenergic, Alpha 2c Receptor (Adra2C), ADRA2C (gene 152) (UniProt P18825). The assay can be described thus: NVS_GPCR_hAdra2C: NovaScreen (NVS) G Protein-Coupled Receptor Assay for human Adrenergic, Alpha 2c Receptor (Adra2C) (AID 2283259). Put shortly:
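Radioligand binding on Sf9-expressed receptor membranes, 1 h after chemical dosing, filter-based scintillation read-out. Loss of binding fitted positively versus DMSO; primary duplicate screen at 25 uM, actives retested in concentration series.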

Assay [8] addresses human Adrenergic, Alpha 2A Receptor (Adra2A), ADRA2A (gene 150) (UniProt P08913). Description: NVS_GPCR_hAdra2A: NovaScreen (NVS) G Protein-Coupled Receptor Assay for human Adrenergic, Alpha 2A Receptor (Adra2A) (AID 2283257). An outline of the steps: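 Radioligand filter-binding was run on HT29-derived membranes, cell-free, read by scintillation counting 1 h after dosing. Primary screening was in duplicate at 25 uM, with concentration series in follow-up. Loss of signal versus DMSO indicates displacement.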

Assay [9] deals with Beta-2 adrenergic receptor (Homo sapiens) (UniProt P07550). The assay can be described thus: NVS_GPCR_hAdrb2: NovaScreen (NVS) G Protein-Coupled Receptor Assay for human Adrenergic, Beta 2 Receptor (Adrb2) (AID 2283261). An outline of the steps:
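Filter-based radioligand binding using receptor prepared from CHO cells, 1 h incubation, scintillation counting. Primary screen in duplicate at 25 uM, actives retested in concentration series; loss of binding relative to DMSO.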

The target of assay [10] is human Adrenergic, Beta 1 Receptor (Adrb1), ADRB1 (gene 153) (UniProt P08588). Description: NVS_GPCR_hAdrb1: NovaScreen (NVS) G Protein-Coupled Receptor Assay for human Adrenergic, Beta 1 Receptor (Adrb1) (AID 2283258). An outline of the steps:
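Cell-free radioligand displacement on receptor from human neuroepithelioma cells; 2 h after dosing, filter-based scintillation counting. Primary screen in duplicate at 25 uM, actives retested in concentration series; loss of signal vs DMSO baseline.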

Structures are written as SMILES. Results filed as inconclusive are left out. Active and inactive are the calls of the source. How the source made its calls: active means hit-call score of the fitted dose curve at least 0.9, where 1 is the maximum; inconclusive means response in the unintended direction; inactive means score below 0.9.

Chain of human Adrenergic, Beta 1 Receptor (Adrb1), ADRB1 (gene 153) (P08588 whole entry, looked up): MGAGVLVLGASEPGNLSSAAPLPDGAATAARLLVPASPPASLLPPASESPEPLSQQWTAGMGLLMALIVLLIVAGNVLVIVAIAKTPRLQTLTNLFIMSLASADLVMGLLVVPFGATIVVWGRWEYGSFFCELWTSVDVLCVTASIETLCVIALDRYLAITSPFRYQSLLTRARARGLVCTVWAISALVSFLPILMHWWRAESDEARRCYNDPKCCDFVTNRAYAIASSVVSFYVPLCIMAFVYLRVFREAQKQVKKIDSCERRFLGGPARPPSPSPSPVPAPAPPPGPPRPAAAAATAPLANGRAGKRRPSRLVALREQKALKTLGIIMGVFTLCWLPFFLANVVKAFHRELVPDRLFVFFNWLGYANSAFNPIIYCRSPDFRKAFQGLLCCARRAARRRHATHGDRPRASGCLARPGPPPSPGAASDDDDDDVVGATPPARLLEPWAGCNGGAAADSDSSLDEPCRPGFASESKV
Chain of human Endothelin Receptor Type B (ETB), EDNRB (gene 1910) (P24530 whole entry, looked up): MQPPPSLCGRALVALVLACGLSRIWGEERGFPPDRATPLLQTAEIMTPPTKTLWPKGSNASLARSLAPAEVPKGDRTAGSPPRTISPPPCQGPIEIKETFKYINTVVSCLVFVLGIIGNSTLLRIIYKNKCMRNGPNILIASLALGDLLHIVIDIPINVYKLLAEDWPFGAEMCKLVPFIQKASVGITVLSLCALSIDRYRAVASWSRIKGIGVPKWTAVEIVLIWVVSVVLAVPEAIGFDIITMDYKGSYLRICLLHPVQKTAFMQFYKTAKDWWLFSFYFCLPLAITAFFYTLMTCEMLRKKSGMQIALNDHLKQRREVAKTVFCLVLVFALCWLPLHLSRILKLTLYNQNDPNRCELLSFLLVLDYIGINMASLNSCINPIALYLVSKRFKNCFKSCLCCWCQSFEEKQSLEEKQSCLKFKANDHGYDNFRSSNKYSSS
Chain of human Dopamine Receptor D4.4 (DRD4.4), DRD4 (gene 1815) (P21917 whole entry, looked up): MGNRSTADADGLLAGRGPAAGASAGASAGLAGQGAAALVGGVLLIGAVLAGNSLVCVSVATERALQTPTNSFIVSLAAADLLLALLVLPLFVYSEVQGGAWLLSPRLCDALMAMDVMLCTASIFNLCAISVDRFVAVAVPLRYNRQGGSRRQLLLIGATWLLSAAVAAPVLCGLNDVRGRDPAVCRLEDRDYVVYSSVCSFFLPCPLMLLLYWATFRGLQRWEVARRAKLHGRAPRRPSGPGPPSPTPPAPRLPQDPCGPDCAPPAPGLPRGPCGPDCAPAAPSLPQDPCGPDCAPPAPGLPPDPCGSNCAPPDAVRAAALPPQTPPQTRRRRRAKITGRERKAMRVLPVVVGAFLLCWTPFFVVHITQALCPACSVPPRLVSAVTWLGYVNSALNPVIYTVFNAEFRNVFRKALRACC
Chain of human Adrenergic, Alpha 2A Receptor (Adra2A), ADRA2A (gene 150) (P08913 whole entry, looked up): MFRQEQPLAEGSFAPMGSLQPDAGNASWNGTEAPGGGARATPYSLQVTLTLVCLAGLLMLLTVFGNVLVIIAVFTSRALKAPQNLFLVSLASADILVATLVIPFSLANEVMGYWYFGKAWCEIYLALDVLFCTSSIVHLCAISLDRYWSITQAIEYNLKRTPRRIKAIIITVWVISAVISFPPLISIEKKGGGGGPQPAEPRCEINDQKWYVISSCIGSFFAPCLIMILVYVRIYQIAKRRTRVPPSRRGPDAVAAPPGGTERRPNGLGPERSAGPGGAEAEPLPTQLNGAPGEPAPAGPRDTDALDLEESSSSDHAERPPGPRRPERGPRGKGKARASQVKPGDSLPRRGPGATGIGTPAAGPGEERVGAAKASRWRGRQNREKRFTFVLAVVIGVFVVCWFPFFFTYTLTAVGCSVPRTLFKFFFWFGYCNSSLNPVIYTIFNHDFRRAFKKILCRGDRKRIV
Chain of human Dopamine Receptor D2 (DRD2), DRD2 (gene 1813) (P14416 whole entry, looked up): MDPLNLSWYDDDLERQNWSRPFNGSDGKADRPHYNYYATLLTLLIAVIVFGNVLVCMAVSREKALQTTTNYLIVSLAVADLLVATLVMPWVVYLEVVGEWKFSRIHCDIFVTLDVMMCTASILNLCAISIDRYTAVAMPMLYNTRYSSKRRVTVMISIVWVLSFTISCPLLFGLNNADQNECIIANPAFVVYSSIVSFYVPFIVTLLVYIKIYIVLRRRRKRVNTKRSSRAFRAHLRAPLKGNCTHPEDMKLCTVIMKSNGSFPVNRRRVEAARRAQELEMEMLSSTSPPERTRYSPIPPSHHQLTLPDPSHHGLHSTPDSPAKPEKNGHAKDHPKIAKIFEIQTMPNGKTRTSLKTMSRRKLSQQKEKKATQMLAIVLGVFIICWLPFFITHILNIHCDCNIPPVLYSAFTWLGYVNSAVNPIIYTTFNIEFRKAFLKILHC
Chain of human Adrenergic, Beta 3 Receptor (Adrb3), ADRB3 (gene 155) (P13945 whole entry, looked up): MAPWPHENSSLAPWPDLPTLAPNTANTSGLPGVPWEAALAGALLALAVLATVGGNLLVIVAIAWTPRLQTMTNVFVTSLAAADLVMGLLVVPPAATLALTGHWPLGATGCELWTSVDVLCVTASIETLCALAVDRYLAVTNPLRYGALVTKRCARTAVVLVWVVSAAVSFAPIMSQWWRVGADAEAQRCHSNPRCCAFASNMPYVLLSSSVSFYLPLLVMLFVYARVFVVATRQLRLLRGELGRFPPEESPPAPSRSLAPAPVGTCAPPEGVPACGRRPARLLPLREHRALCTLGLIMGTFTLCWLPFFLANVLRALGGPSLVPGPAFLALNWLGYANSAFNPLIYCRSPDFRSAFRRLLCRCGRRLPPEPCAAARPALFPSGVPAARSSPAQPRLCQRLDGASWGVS
Chain of human Adrenergic, Alpha 2c Receptor (Adra2C), ADRA2C (gene 152) (P18825 whole entry, looked up): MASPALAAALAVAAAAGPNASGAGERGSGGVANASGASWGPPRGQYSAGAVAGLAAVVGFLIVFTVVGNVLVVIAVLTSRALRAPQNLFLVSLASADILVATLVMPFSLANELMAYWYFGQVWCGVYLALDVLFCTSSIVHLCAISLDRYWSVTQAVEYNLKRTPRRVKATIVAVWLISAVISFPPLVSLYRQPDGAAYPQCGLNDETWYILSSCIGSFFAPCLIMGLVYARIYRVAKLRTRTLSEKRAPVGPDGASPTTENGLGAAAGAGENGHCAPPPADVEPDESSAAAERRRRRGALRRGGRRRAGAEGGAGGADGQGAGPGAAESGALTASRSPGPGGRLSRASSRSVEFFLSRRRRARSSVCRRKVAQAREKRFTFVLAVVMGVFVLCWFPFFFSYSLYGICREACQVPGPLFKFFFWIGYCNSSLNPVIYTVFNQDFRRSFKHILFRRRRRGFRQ
Chain of Beta-2 adrenergic receptor (Homo sapiens) (P07550 whole entry, looked up): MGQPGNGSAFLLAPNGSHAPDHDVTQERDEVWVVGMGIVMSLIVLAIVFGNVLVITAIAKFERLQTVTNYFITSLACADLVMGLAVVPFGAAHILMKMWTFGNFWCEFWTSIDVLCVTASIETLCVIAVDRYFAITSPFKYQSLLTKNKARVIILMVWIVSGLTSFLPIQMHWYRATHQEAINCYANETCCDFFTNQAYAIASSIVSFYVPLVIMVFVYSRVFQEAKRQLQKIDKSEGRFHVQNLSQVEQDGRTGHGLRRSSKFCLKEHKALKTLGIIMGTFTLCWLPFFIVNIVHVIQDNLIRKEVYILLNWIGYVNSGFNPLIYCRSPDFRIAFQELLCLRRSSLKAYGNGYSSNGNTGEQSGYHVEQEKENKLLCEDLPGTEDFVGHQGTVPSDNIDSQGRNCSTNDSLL
Chain of human Endothelin Receptor Type A (ETA), EDNRA (gene 1909) (P25101 whole entry, looked up): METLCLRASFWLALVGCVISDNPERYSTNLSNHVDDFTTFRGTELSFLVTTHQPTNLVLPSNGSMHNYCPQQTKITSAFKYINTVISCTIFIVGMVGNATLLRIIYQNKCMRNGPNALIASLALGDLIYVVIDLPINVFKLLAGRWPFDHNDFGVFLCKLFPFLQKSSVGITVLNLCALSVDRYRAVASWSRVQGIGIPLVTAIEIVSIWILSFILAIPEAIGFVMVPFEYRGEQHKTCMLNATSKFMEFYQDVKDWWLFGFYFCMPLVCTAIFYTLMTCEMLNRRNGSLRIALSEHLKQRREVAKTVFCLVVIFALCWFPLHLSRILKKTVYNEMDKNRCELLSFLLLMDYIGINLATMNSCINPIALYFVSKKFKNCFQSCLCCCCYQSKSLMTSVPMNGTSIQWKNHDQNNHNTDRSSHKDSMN

Consider `O=Cc1ccccc1C=O`, for which the outcome in [1] was inactive. In addition, in assay [2], the AC50 is 19.2 µM (active).
`CC(N)=O`: the result in assay [3] was inactive.
Take `O=C(N[C@@H](c1ccccc1)[C@@H]1CCCCN1)c1cccc(C(F)(F)F)c1Cl`: the compound was classed as inactive in assay [4], in [5] and in assay [6].
For the compound `O=C(O)c1[nH]n(-c2ccc(S(=O)(=O)O)cc2)c(=O)c1N=Nc1ccc(S(=O)(=O)O)cc1`, the outcome in assay [7] and in assay [6] was inactive. Moreover, in [5], the AC50 is 16.5 µM (active).
`CSc1ccc(Oc2ccc(S(N)(=O)=O)cc2CN(C)C)cc1C`: the AC50 is 0.263 µM (active) in assay [8], 5.83 µM (active) in assay [7], 25 µM (active) in [5] and 15 µM (active) in assay [6]. The result in [4] was inactive.
As to `CCN(CC)CCOc1ccc(C(=C(Cl)c2ccccc2)c2ccccc2)cc1`, the AC50 in assay [7] was 1.58 µM (active); in assay [9] it was 18.2 µM (active); in [5], 17.3 µM (active); in [2] it was 29.1 µM (active); in [6] it was 1.79 µM (active); in [3], 32.3 µM (active). In assay [4], the outcome was inactive.
On to `CCCCCCC(CCCCCCCCCCC(=O)OCC(COC(C)=O)OC(C)=O)OC(C)=O` (stereo not drawn), for which, in assay [10], the result was inactive.
As to `CN(C)CCCN1c2ccccc2Sc2ccc(Cl)cc21`, the AC50 in assay [8] was 1.43 µM (active); in assay [10] it was 25 µM (active); in [9], 17.1 µM (active); in assay [4], 25 µM (active).
For the compound `COc1ccc(OC(F)(F)F)cc1CN[C@H]1CCCN[C@H]1c1ccccc1`, the AC50 was 13.4 µM (active) in assay [8], 10.6 µM (active) in assay [7] and 20.5 µM (active) in [4]. In addition, the result in [6] was inactive.
As to `CC(C)c1cccc(C(C)C)c1`, the compound was classed as inactive in assay [10].
As for `Cc1ccc(-c2cc(C(F)(F)F)nn2-c2ccc(S(N)(=O)=O)cc2)cc1`, the half-maximal activity concentration (AC50) in [10] was 4.96 µM (active).
As to `O=C(NS(=O)(=O)/C=C/c1cccs1)c1ccc(F)cc1Br`, in assay [3], the outcome was inactive.
